Test systems include NCI-H23 lung; NCI-H226 lung; NCI-H322M lung; HOP-62 NSCLC; NCI-H460 lung; HOP-92 NSCLC; NCI-H522 lung; A549/ATCC NSCLC; 786-0 renal; COLO 205 colon; DU-145 prostate; K-562 leukemia; MALME-3M melanoma; MDA-MB-231 breast; RXF 393 renal; SF-268 CNS; SF-295 CNS; SF-539 CNS; UACC-257 melanoma; M14 melanoma.
Experiment in all cases: NCI-60 one-dose screen, 48 h (100 = growth as untreated, 0 = no growth, -100 = all killed)
Common to all, as to conditions: 10 µM unless noted

Each structure is given as a SMILES string. Compounds without any hit were thinned out: in the full panel of roughly 83,000, 20% have a hit.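 In brief: 96-well plates, 48 h treatment, single concentration, percent growth endpoint.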 A number with no mark means an inactive call. Activity calls are given as the source filed them. How the source made its calls: active means growth percent below 10; inactive means the rest.

Turning to `CCN(CC)CCOC(=O)Nc1c(C(C)C)cccc1C(C)C`, the growth in the experiment with NCI-H23 lung is 109%; in the experiment with NCI-H226 lung, 104%; in the experiment on NCI-H322M lung, 93.5%; in the experiment with HOP-62 NSCLC, 104%; with NCI-H460 lung it was 128%; with HOP-92 NSCLC, 117%. Besides, the growth was 92.8% in the experiment on NCI-H522 lung; 95.3% with A549/ATCC NSCLC; 105% in the experiment with 786-0 renal; 117% in the experiment with COLO 205 colon; 116% in the experiment on DU-145 prostate; 99% in the experiment with K-562 leukemia. Besides, the growth with MALME-3M melanoma is 98.2%; in the experiment with MDA-MB-231 breast it was 104%; in the experiment on RXF 393 renal, 107%; with SF-268 CNS it was 106%; in the experiment with SF-295 CNS, 102%; in the experiment with SF-539 CNS, 96.6%. For the same compound, the figures for the growth with UACC-257 melanoma and with M14 melanoma were 97.5% and 107%, respectively.

Take `C/C=C/C1OCC(CC)C(CCC)O1` (stereo not given): the growth with NCI-H23 lung is 113%; with NCI-H226 lung it was 111%; in the experiment on NCI-H322M lung, 111%; with HOP-62 NSCLC, 111%; in the experiment with NCI-H460 lung, 109%; in the experiment with HOP-92 NSCLC, 110%. The growth in the experiment with NCI-H522 lung is 91.1%; with A549/ATCC NSCLC, 88%; with 786-0 renal it was 111%; in the experiment on COLO 205 colon, 114%; with DU-145 prostate it was 115%; in the experiment with K-562 leukemia, 89.3%. Also, the growth was 114% with MALME-3M melanoma; 100% in the experiment with MDA-MB-231 breast; 124% in the experiment on RXF 393 renal; 101% in the experiment with SF-268 CNS; 113% in the experiment with SF-295 CNS; 99.1% in the experiment on SF-539 CNS. The growth is 93.5% in the experiment with UACC-257 melanoma and 104% in the experiment on M14 melanoma.

For `OCC1OC(n2ccc3c2ncn2ncnc32)C(O)C1O` (stereo not given), the growth in the experiment on NCI-H23 lung is 35.8%; with NCI-H226 lung, 25.1%; in the experiment with NCI-H322M lung it was 38.4%; in the experiment with HOP-62 NSCLC, 37.3%; in the experiment with NCI-H460 lung, 26.5%; in the experiment with HOP-92 NSCLC, -0.422% (active). In addition, the growth with NCI-H522 lung is 82.7%; with A549/ATCC NSCLC it was 50.6%; in the experiment on 786-0 renal, 31.9%; in the experiment with COLO 205 colon, 35%; in the experiment on DU-145 prostate it was 16.9%; in the experiment on K-562 leukemia, 18.4%. Moreover, the growth was 83.7% in the experiment on MALME-3M melanoma; 40.9% in the experiment on MDA-MB-231 breast; 38.3% with RXF 393 renal; 47.4% with SF-268 CNS; 43.7% with SF-295 CNS; 34.3% in the experiment on SF-539 CNS. Also, the growth with UACC-257 melanoma was 97.7%; in the experiment with M14 melanoma, 51.3%.

On to `N#CCCN1C(=O)CCC1C(=O)O` (stereo not given), for which the growth was 109% in the experiment with NCI-H23 lung; 113% with NCI-H226 lung; 112% in the experiment on NCI-H322M lung; 119% with HOP-62 NSCLC; 107% in the experiment on NCI-H460 lung; 109% with HOP-92 NSCLC. In addition, the growth with NCI-H522 lung is 85%; in the experiment with A549/ATCC NSCLC, 103%; with 786-0 renal it was 107%; in the experiment on COLO 205 colon, 115%; with DU-145 prostate it was 114%; with K-562 leukemia, 96.8%. The growth in the experiment with MALME-3M melanoma was 114%; with MDA-MB-231 breast, 129%; with RXF 393 renal it was 115%; with SF-268 CNS, 97.3%; with SF-295 CNS, 101%; in the experiment with SF-539 CNS, 104%. Further, the growth is 93.4% with UACC-257 melanoma and 104% with M14 melanoma.

Regarding `Cc1ccc(Cc2ccc(C)cc2)cc1`, the growth in the experiment on NCI-H23 lung is 106%; in the experiment with NCI-H226 lung it was 100%; in the experiment with NCI-H322M lung, 98.3%; in the experiment with HOP-62 NSCLC it was 98.1%; in the experiment on NCI-H460 lung, 111%; with HOP-92 NSCLC, 97.5%. Besides, the growth in the experiment with NCI-H522 lung is 95.3%; in the experiment on A549/ATCC NSCLC, 102%; in the experiment with 786-0 renal, 96.1%; in the experiment on COLO 205 colon, 107%; in the experiment on DU-145 prostate, 107%; in the experiment on K-562 leukemia, 101%. The growth in the experiment on MALME-3M melanoma is 86.9%; with MDA-MB-231 breast it was 123%; in the experiment with RXF 393 renal it was 99%; in the experiment on SF-268 CNS, 106%; with SF-295 CNS, 101%; with SF-539 CNS it was 106%. Also, the growth in the experiment on UACC-257 melanoma is 93.3%; in the experiment on M14 melanoma, 99.6%.

With `CC(=O)N(CCCCCCN(C(C)=O)C(C)=O)C(C)=O`, the growth is 108% [100 µM] in the experiment on NCI-H23 lung; 101% [100 µM] in the experiment with NCI-H226 lung; 108% [100 µM] with NCI-H322M lung; 112% [100 µM] in the experiment with HOP-62 NSCLC; 109% [100 µM] in the experiment with NCI-H460 lung; 106% [100 µM] in the experiment with HOP-92 NSCLC. In addition, the growth in the experiment on NCI-H522 lung is 102% [100 µM]; with A549/ATCC NSCLC, 106% [100 µM]; in the experiment on 786-0 renal, 96% [100 µM]; in the experiment on COLO 205 colon, 134% [100 µM]; in the experiment with DU-145 prostate, 106% [100 µM]; with K-562 leukemia, 102% [100 µM]. Also, the growth was 107% [100 µM] in the experiment on MALME-3M melanoma; 98% [100 µM] in the experiment on MDA-MB-231 breast; 112% [100 µM] in the experiment with RXF 393 renal; 104% [100 µM] in the experiment with SF-268 CNS; 110% [100 µM] in the experiment on SF-295 CNS; 98.3% [100 µM] in the experiment on SF-539 CNS. Besides, the growth in the experiment on UACC-257 melanoma is 95.1% [100 µM]; in the experiment with M14 melanoma, 105% [100 µM].

Consider `COc1ccc(C(=O)C(=O)c2ccccc2)cc1`, for which the growth was 94% in the experiment with NCI-H23 lung; 91.9% in the experiment with NCI-H226 lung; 93.8% with NCI-H322M lung; 102% with HOP-62 NSCLC; 104% in the experiment on NCI-H460 lung; 90.7% in the experiment with HOP-92 NSCLC. The growth in the experiment on NCI-H522 lung is 97.2%; with A549/ATCC NSCLC, 104%; in the experiment on 786-0 renal, 103%; with COLO 205 colon it was 112%; in the experiment on DU-145 prostate it was 113%; with K-562 leukemia, 111%. Besides, the growth in the experiment on MALME-3M melanoma was 101%; in the experiment with MDA-MB-231 breast, 101%; in the experiment with RXF 393 renal, 92.9%; in the experiment with SF-268 CNS, 105%; with SF-295 CNS, 96.6%; with SF-539 CNS, 117%. Further, the growth is 111% in the experiment on UACC-257 melanoma and 106% with M14 melanoma.

Consider `NCCCN1CCCC1=O`, for which the growth in the experiment on NCI-H23 lung was 101%; in the experiment with NCI-H226 lung, 109%; in the experiment on NCI-H322M lung, 96.9%; in the experiment on HOP-62 NSCLC, 112%; with NCI-H460 lung, 113%; with HOP-92 NSCLC, 105%. Besides, the growth is 92.6% in the experiment with NCI-H522 lung; 91% with A549/ATCC NSCLC; 105% in the experiment with 786-0 renal; 111% with COLO 205 colon; 114% in the experiment on DU-145 prostate; 114% in the experiment on K-562 leukemia. Besides, the growth in the experiment on MALME-3M melanoma is 99.1%; with MDA-MB-231 breast, 108%; in the experiment with RXF 393 renal, 122%; in the experiment with SF-268 CNS, 113%; with SF-295 CNS, 111%; in the experiment on SF-539 CNS, 109%. Also, the growth in the experiment with UACC-257 melanoma was 97.3%; in the experiment with M14 melanoma, 113%.

Source of the values: PubChem BioAssay (NCI).
